We go through 36 molecules from ChEMBL document CHEMBL3988442, “University of Dundee, Small-Polar-MMV Screening Library” (2021).

About 13,000 (27%) of roughly 48,000 compounds showed an effect of 50% or more. The list shows a part of the results.

This assay relates to Wolbachia pipientis. Put plainly: Anti-Wolbachia Cell-Based Screen. It is filed as functional. On the set-up: scale not given: in the data most compounds retested in dose-response had high values. The following applies: 5 µM.
As for `F[C@@H]1CN(Cc2ccccc2)C[C@@H]1OCc1nc2cnccc2[nH]1`, the “Percent Effect” value is -3.935%.

As for `O=C(NC1CC1)[C@H]1C[C@H]2OCC[C@H]2N(CC2CC2)C1.O=C(O)C(F)(F)F`, the “Percent Effect” value was found to be -11.18%.

As for `CN(CC1CC1)S(=O)(=O)c1ccc(C(F)(F)F)cc1C#N`, the “Percent Effect” value is recorded as -1.577%.

Take `Cc1ccccc1C(CC(=O)NCC(N)=O)c1ccccc1` (stereo unspecified): the “Percent Effect” value is -4.865%.

As for `Cc1nnc(NC(=O)NCc2ccc(N3CCOCC3)nc2)s1`, the “Percent Effect” value is reported as 89.19%.

On to `Cc1ccc(-c2nc(CN(Cc3cccs3)C3CCS(=O)(=O)C3)cs2)o1` (stereo unspecified), for which the “Percent Effect” value turned out to be 4.898%.

For `Cc1c(-c2cccs2)nn2c(O)c3c(nc12)CN(C(=O)C1CC1)C3`, the “Percent Effect” value was found to be 98.04%.

Take `Cc1ccc(=O)n(CC2(O)CCN(Cc3cnc(N(C)C)nc3)CC2)n1`: the “Percent Effect” value came to 82.15%.

On to `Cc1nc(CN(Cc2cccs2)C2CCS(=O)(=O)C2)oc1C` (stereo unspecified), for which the “Percent Effect” value is on record as -2.391%.

`CC(c1ccccn1)N(C)Cc1ccc(-n2ccnc2)cc1` (stereo unspecified): the “Percent Effect” value was found to be 100.9%.

Take `O=C(Cn1cccn1)N1CCC(Oc2ccc(C(F)(F)F)cn2)CC1`: the “Percent Effect” value was found to be 107%.

As for `O=C(C[S+]([O-])Cc1ccc(Cl)cc1Cl)N1CCc2sccc2C1` (stereo unspecified), the “Percent Effect” value came to -26.03%.

`COCCCC(=O)N1CC(=O)Nc2cc(Br)ccc21`: the “Percent Effect” value is reported as -0.04468%.

On to `Cc1noc(C)c1CN1CCC2(COCc3cnc(N(C)C)nc32)C1.O=C(O)C(F)(F)F` (stereo unspecified), for which the “Percent Effect” value is -6.223%.

Consider `COCCN1C(=O)[C@]2(CC[C@@H]3CN(Cc4ccccc4F)C[C@@H]32)N=C1C.O=C(O)C(F)(F)F`, for which the “Percent Effect” value is 90.53%.

As for `CC(=O)N1CCN([C@@H]2CC[C@@H](NC(=O)c3cncc(C)c3)[C@H]2O)CC1`, the “Percent Effect” value is -9.247%.

As for `CCc1nc(CN2CCCN(C(=O)c3cn[nH]c3C)CC2)cs1`, the “Percent Effect” value turned out to be 4.84%.

Consider `CCOc1ccccc1-n1c(C2CCC2)n[nH]c1=O`, for which the “Percent Effect” value is given as 114.1%.

With `Cc1nsc(NC2CC(=O)N(C(C)(C)C)C2)n1` (stereo unspecified), the “Percent Effect” value is reported as -3.11%.

As for `Cl.Cl.OC(CN1CCN(Cc2cccc(F)c2)CC1)C1CC1` (stereo unspecified), the “Percent Effect” value is reported as -1.915%.

Consider `C[S+]([O-])c1ccc(CNc2ccc(F)cc2OC(F)F)cc1` (stereo unspecified), for which the “Percent Effect” value is recorded as 0.9094%.

Take `CCC(=O)N1CCC2(C=C(C(=O)N3CCCC3)c3ccccc32)CC1`: the “Percent Effect” value is on record as 109%.

`Cc1cccc(Oc2ccccc2CNC(=O)C2CCNC(=O)C2)c1` (stereo unspecified): the “Percent Effect” value came to 104.5%.

For the molecule `COc1cccc(N2CCN(C(=O)c3ccc(=O)n(C)c3)CC2)c1`, the “Percent Effect” value is given as -5.711%.

`CC(C)c1cc(N2CCN(c3ccc(O)cc3)CC2)n2nccc2n1`: the “Percent Effect” value stood at -10.08%.

Turning to `COc1ccccc1C1CNC(=O)c2nc(-c3ncc[nH]3)[nH]c2C1` (stereo unspecified), the “Percent Effect” value is -17.95%.

For `Cc1ccc(CNC(=O)CN2C=Nc3ccccc3S2(=O)=O)s1`, the “Percent Effect” value worked out at 1.242%.

`CNC(=O)C(C)(C)CNC(=O)Nc1ccncc1C`: the “Percent Effect” value is -8.722%.

With `CN1CCCCC1Cc1nc(Cc2cccc(F)c2)no1` (stereo unspecified), the “Percent Effect” value was determined as 9.056%.

For the molecule `CC(C)OCCC1CCCCN1S(C)(=O)=O` (stereo unspecified), the “Percent Effect” value amounted to 3.961%.

Regarding `COc1cc2c(cc1-c1nc3c(cnn3C(C)C3CC3)[nH]1)OCO2` (stereo unspecified), the “Percent Effect” value came to -2.531%.

Take `Fc1cccnc1OC[C@@]12CCO[C@@H]1CCN(CC1CCOCC1)C2.O=C(O)C(F)(F)F.O=C(O)C(F)(F)F`: the “Percent Effect” value is 11.98%.

In the case of `Cc1cc(C)n(Cc2ccc(-c3noc(C(=O)NCCO)n3)cc2)n1`, the “Percent Effect” value amounted to 112.8%.

Take `O=C(O)C(F)(F)F.O=C(c1cccnc1)N1C[C@@H](c2ccccc2)[C@@]2(CCNC2=O)C1`: the “Percent Effect” value was -21.16%.

For `CNS(=O)(=O)CCCN1CCCCCC1c1ccc(C)o1` (stereo unspecified), the “Percent Effect” value is listed as -40.39%.

For `COc1ccc(Nc2cc(C)nc(C)n2)cc1N1CCCC1=O`, the “Percent Effect” value was -4.769%.
